We go through 69 molecules from PubChem BioAssay.

Assay [1] relates to transactivating tegument protein VP16 (Human herpesvirus 1). The assay can be described thus: compounds suppressing VP16-driven luciferase signal – cell-based, luminescence, single concentration, counter-screen for SRC2 inhibitor project (AID 652007; in the data active means inhibition above about 36%). Conditions: cell-based VP16 transactivation luciferase reporter, at 8.9 µM, active compounds read high. For orientation: Counterscreens check selectivity or assay interference.

Assay [2] concerns the target Nuclear receptor coactivator 2 (Homo sapiens) (UniProt Q15596). The assay can be described thus: inhibition of GAL4-SRC2 driven luciferase expression – cell-based, luminescence, HEK293, triplicate, confirmation (AID 652008).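 Further: 0% = DMSO-treated cells and 100% = Gossypol at 36 µM.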 To be noted: HEK293 GAL4-SRC2 luciferase reporter, at 8.9 µM, active compounds read high. A general note: In a reporter assay the amount or activity of a reporter protein is the signal.

Unmarked numbers belong to inactive results. Calls of active or inactive are those of the source.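 How the source made its calls, unless noted: active means mean inhibition above 46.5%, the solvent-only control mean plus 3 SD; inactive means the rest.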

Nuclear receptor coactivator 2 (Homo sapiens), sequence (Q15596 whole entry, looked up, the tested form may be a part): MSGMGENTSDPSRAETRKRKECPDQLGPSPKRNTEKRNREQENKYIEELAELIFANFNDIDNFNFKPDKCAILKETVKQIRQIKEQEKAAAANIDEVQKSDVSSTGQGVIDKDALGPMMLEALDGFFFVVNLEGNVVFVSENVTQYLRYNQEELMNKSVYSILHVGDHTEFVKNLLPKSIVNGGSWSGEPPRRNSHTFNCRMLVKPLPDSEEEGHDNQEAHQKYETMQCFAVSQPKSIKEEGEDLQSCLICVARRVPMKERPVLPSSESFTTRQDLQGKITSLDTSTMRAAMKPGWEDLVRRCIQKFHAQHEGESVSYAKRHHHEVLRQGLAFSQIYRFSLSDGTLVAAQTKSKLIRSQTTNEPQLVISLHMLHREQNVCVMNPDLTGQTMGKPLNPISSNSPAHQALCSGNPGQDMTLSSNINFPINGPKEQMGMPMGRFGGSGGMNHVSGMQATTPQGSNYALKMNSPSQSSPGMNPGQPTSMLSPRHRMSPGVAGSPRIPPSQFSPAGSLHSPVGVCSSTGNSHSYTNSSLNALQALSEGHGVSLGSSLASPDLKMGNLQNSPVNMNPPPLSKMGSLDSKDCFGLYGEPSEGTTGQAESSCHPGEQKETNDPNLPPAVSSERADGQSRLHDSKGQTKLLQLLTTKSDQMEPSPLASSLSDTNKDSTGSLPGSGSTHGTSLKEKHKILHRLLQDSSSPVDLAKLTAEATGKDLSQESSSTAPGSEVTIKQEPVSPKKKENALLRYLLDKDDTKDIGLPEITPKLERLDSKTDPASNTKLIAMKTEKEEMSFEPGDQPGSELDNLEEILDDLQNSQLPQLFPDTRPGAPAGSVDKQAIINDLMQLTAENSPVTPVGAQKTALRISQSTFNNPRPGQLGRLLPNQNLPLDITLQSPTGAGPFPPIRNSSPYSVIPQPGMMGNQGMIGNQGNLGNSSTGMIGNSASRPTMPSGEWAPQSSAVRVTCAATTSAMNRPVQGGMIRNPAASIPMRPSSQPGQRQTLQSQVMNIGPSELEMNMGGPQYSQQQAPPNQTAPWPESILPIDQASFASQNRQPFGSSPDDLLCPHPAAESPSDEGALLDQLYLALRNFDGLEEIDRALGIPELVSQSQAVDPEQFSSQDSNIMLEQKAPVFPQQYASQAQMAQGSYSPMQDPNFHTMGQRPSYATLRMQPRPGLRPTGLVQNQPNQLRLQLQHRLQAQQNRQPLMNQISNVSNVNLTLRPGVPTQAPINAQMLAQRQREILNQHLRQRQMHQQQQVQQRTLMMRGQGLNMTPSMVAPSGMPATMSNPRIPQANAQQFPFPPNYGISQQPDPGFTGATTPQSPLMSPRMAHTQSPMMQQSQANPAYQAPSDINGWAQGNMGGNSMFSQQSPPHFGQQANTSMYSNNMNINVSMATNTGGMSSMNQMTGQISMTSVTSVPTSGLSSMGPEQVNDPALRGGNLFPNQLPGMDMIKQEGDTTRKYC

As a reminder, the inhibition is the drop in the measured response relative to a control, in per cent. Regarding `O=C(Nc1nccs1)c1cc([N+](=O)[O-])ccc1Cl`, the inhibition in assay [1] is 12.7%; in assay [2] it was 42.9%.
Regarding `Cc1ccc(NC(=O)c2nc(S(=O)(=O)Cc3ccccc3)ncc2Cl)cc1`, the inhibition was 56.5% (active) in assay [1] and 74.4% (active) in assay [2].
For the molecule `CCc1sc(NC(=O)CN2CCOCC2)nc1-c1ccccc1`, the inhibition in assay [1] was -0.48%; in assay [2] it was -0.93%.
Take `O=C(Cn1cnc2ccccc21)N/N=C/C(Br)=C/c1ccccc1`: the inhibition is -14% in assay [1] and -5.7% in assay [2].
On the same counts, the results for `O=[N+]([O-])c1cccc2cnccc12` are -10.2% and 3.57%.
On the same counts, the results for `Cc1ccc(-n2c(C)c([N+](=O)[O-])c3ccc(O)cc32)cc1` are 2.28% and 47.5% (active).
For `Cc1ccc(C(=O)c2cnc3ccccc3c2-c2ccccc2)cc1`, in that order: -3.52% and 16.4%.
Take `Cn1c(=O)c2c(ncn2CCOc2cccc(Br)c2)n(C)c1=O`: the inhibition in assay [1] was 2.33%; in assay [2] it was 2.64%.
On the same counts, the results for `COc1ccc(CNC(=O)COC(=O)/C=C/c2cccc(Br)c2)cc1OC` are -0.64% and -19.4%.
For `O=C(CN1C(=O)NC2(CCCCC2)C1=O)Oc1ccc2c(C(F)(F)F)cc(=O)oc2c1`, in that order: -11.6% and -1.74%.
Consider `CCN(CC)S(=O)(=O)c1ccc(/C=C/C(=O)OCC(=O)NCc2ccc3c(c2)OCO3)cc1`, for which the inhibition in assay [1] was -0.7%; in assay [2] it was -11.1%.
`COC(=O)[C@]12C[C@H](CC(=O)N3CCCC3)C(=O)N(CCC3=CCCCC3)C1=C[C@H](C(C)C)O[C@@H]2C1CC1`: the results for the inhibition in assay [1] and in assay [2] were -0.66% and -19.4%, respectively.
`CC(C)c1ccccc1NC(=O)COC(=O)CCN1C(=O)/C(=C\C=C\c2ccccc2)SC1=S`: the inhibition in assay [1] is 45.2% (active); in assay [2], 77.6% (active).
In the case of `Cc1c(CCC(=O)N[C@@H](C)C(=O)O)c(=O)oc2c(C)c3oc4c(c3cc12)CCCC4`, the inhibition is 25% in assay [1] and 27.4% in assay [2].
For `COc1ccc(S(=O)(=O)N2CCCCCC2)cc1C(=O)NCc1ccco1`, in that order: -3.91% and 1.95%.
For the molecule `COc1ccc(S(=O)(=O)Nc2ccc(C)cn2)cc1`, the inhibition in assay [1] was -11.7%; in assay [2], -15.4%.
For `O=C(NCCCN1CCN(c2ccccc2)CC1)C1CCCN(c2ncnc3c2nc2n3CCCCC2)C1` (stereo not drawn), in that order: 6.18% and -21.6%.
Consider `CCOC(=O)C1(Cc2ccccc2)CCN(Cc2ccnc3ccccc23)CC1`, for which the figures for the inhibition in assay [1] and in assay [2] were -2.44% and 14.6%, respectively.
For the molecule `COc1ccc(O)c(C(=O)c2cnn(S(=O)(=O)c3ccc(C)cc3)c2)c1`, the inhibition in assay [1] was -7.7%; in assay [2] it was 7.12%.
On to `CCCN(CCC)Cc1c(C(=O)N/N=C/CCc2ccccc2)nnn1-c1nonc1N`, for which the inhibition was -6.81% in assay [1] and -9.2% in assay [2].
As for `Cc1csc2ncnc(N3CCN(C(=O)Nc4ccc(OC(F)(F)F)cc4)CC3)c12`, the figures for the inhibition in assay [1] and in assay [2] were 1.45% and 26.6%, respectively.
For `Cc1nc([N+](=O)[O-])c(Br)n1Cc1ccccc1`, the results for the inhibition in assay [1] and in assay [2] were 3.69% and 11.9%, respectively.
As for `NC(=O)C1CCN(CCS(=O)(=O)c2ccc(Cl)cc2)CC1`, the inhibition is -1.09% in assay [1] and -24.6% in assay [2].
For `Cc1cccc(N(Cc2cc(=O)[nH]c3ccccc23)C(=O)CCl)c1`, in that order: 42.4% (active) and 83% (active).
Regarding `CN(Cc1ccccc1)S(=O)(=O)c1ccc(Cl)c(C(=O)NCCCN2CCOCC2)c1`, the inhibition was -5.53% in assay [1] and 5.69% in assay [2].
Take `C[C@@H]1C(c2ccc(F)cc2)=NN(c2ccccc2)[C@H]1C(=O)N1CCOC1=O`: the inhibition in assay [1] is -11.2%; in assay [2], -21.5%.
`CCN(CC)C(=O)C1CCCN(c2ncnc3c2cnn3-c2cccc(C)c2)C1` (stereo not drawn): the inhibition is -13.2% in assay [1] and 30.7% in assay [2].
For `CCCCN1C[C@@H](COCc2ccccc2)Oc2cc(F)ccc2S1(=O)=O`, in that order: -1.24% and 11.9%.
On the same counts, the results for `Cc1c([N+](=O)[O-])cnc(Sc2ccccc2)c1[N+](=O)[O-]` are 3.41% and 16.7%.
For `COC(=O)c1ccc(NC(=O)c2nc(S(=O)(=O)Cc3cccc(C)c3)ncc2Cl)cc1`, in that order: 46% (active) and 53.4% (active).
For `CC(C)(C)c1ccc(Cn2c(=O)cnc3ccccc32)cc1`, the results for the inhibition in assay [1] and in assay [2] were 22.6% and 56.7% (active), respectively.
For the molecule `O=C(CSc1nc2nc(-c3cccs3)cc(C(F)(F)F)c2c(=O)[nH]1)C(F)(F)F`, the inhibition is -28.3% in assay [1] and 10% in assay [2].
On the same counts, the results for `O=C(/C=C/c1cn(-c2ccccc2)nc1-c1cccnc1)c1ccco1` are 29.5% and 39.6%.
On the same counts, the results for `CCOc1ccc(-c2nc(CSCC(=O)N3CCN(c4cccc(OC)c4)CC3)c(C)o2)cc1` are 23.2% and 49.8% (active).
With `CCCNC(=O)c1ccc(N2CCC3(CC2)CC(c2cccc(Br)c2)=NO3)c([N+](=O)[O-])c1`, the inhibition was 8% in assay [1] and 7.7% in assay [2].
For `O=[N+]([O-])c1cc(Br)c(Nc2ccccc2)c([N+](=O)[O-])c1`, in that order: -21.9% and -12.5%.
On the same counts, the results for `O=C(CCCCl)NC(=S)Nc1cc(C(F)(F)F)ccc1N1CCOCC1` are -12.4% and -9.88%.
As for `COc1ccc(/C=C2/SC(=S)N(CCCC(=O)N3CCN(C)CC3)C2=O)cc1`, the inhibition was 8.95% in assay [1] and 2.01% in assay [2].
With `CC(C)Cc1nnc(NC(=O)CCC(=O)N2CCN(Cc3ccccc3)CC2)s1`, the figures for the inhibition in assay [1] and in assay [2] were 8.01% and 17.4%, respectively.
On the same counts, the results for `CC(C)COc1ccc(C(=S)N2CCCC2)cc1` are -1.55% and 40.6%.
For `O=C(O)COc1ccccc1/C=N/NC(=O)Cc1csc(Nc2cccc(C(F)(F)F)c2)n1`, in that order: -15.7% and -14.6%.
On the same counts, the results for `O=C1C=CC2C3C(=O)N(c4ccccc4)C(=O)C3C1N2Cc1ccccc1` (stereo not drawn) are 30.5% and 65.9% (active).
On to `CCOc1ccc(-c2cc(CCCC(=O)N3CCN(c4ccc(OC)cc4)CC3)no2)cc1`, for which the inhibition in assay [1] was 4.64%; in assay [2], 18.6%.
On the same counts, the results for `COc1ccc(S(=O)(=O)N2c3ccc(F)cc3CCC2C)cc1` (stereo not drawn) are -6.76% and 1.23%.
Turning to `CCOC(=O)c1[nH]c(=S)n(-c2ccccc2)c1C(=O)OCC`, the inhibition in assay [1] is -1.17%; in assay [2] it was -17.4%.
For `CCN(C(=O)C1CCCN(c2nnc(-n3cccc3)s2)C1)c1ccccc1C` (stereo not drawn), in that order: 11.5% and 16.4%.
For `CN1c2ccccc2C(C)(C)C12C=Cc1cc(O)ccc1O2` (stereo not drawn), in that order: -7.85% and 23.8%.
For `COc1ccc(CN2CCC(C(=O)Nc3ccc(Oc4ccccc4)nc3)CC2)cc1F`, in that order: 16.9% and 28.5%.
Regarding `Cc1nc2cc(-c3ccccc3)nn2c(C)c1CCC(=O)N1CCN(c2ccccc2)CC1`, the figures for the inhibition in assay [1] and in assay [2] were 3.67% and 52.6% (active), respectively.
For the molecule `Cc1ccc(-c2noc(CCC(=O)NCCN3CCN(Cc4ccccc4)CC3)n2)cc1`, the inhibition in assay [1] was 12.2%; in assay [2], 41.6%.
In the case of `CC(=O)Nc1ccc(NC(=O)c2ccc(-c3ccnn3C)c3ccoc23)cc1`, the inhibition was -6.57% in assay [1] and 26.4% in assay [2].
Regarding `CC(=O)N1CCCc2cc(S(=O)(=O)N3CCCC(C(=O)NCc4ccccc4Cl)C3)ccc21` (stereo not drawn), the inhibition in assay [1] is 24.9%; in assay [2], 21.1%.
Regarding `COc1ccc2nc(NC(=O)C3CCN(S(=O)(=O)c4cccc5nsnc45)CC3)sc2c1`, the inhibition in assay [1] was 39.9% (active); in assay [2] it was 52.5% (active).
For the molecule `Cc1cc(C(=O)COc2cccnc2[N+](=O)[O-])c(C)n1-c1ccccc1F`, the inhibition in assay [1] is -54.6%; in assay [2] it was 62.7% (active).
On the same counts, the results for `O=C(NC1CC1)c1ccc2c(c1)N(Cc1ccc(Cl)cc1)CCS2` are 4.34% and 18.6%.
For `CC(C)[C@H](NC(=O)[C@@H]1Cc2ccccc2CN1)C(=O)Nc1ccc2c(c1)OCCO2`, in that order: -21% and -29.4%.
Consider `COc1ccc(OCC(=O)Nc2ccc3c(c2)C(=O)NC3=O)cc1`, for which the inhibition in assay [1] was -1.89%; in assay [2] it was -9.88%.
As for `COc1ccc(-c2ncncc2-c2csc(C)n2)c(O)c1`, the inhibition is -10.8% in assay [1] and -21.2% in assay [2].
On the same counts, the results for `Cc1ccc(NC(=O)CCN2CCCCC2)cc1` are -25% and 32.5%.
On to `CCOC(=O)c1c(C)[nH]c(C(=O)Nc2ccc(NC(C)=O)cc2)c1C`, for which the inhibition was 6.79% in assay [1] and 8.17% in assay [2].
On the same counts, the results for `C[C@@H]1CNCCN1c1ccc(N2CCN(Cc3ccccc3)[C@@H](C)C2)c(C#N)c1` are 15.5% and 17.3%.
On the same counts, the results for `COc1ccccc1-c1cn[nH]c1-c1ccc(O)cc1O` are 1.82% and 11.9%.
On the same counts, the results for `O=C(Nc1ccc2nc3n(c(=O)c2c1)CCCCC3)c1cc([N+](=O)[O-])ccc1F` are 32.1% and 30.4%.
In the case of `O=C(CCCN1C(=O)/C(=C/c2ccccc2Cl)SC1=S)NNC(=O)c1cccnc1`, the values for the inhibition in assay [1] and in assay [2] were 34.3% and 29.9%, respectively.
For `COc1cc(CNc2ccc3[nH]c(=O)[nH]c3c2)cc(Br)c1OCc1ccc(F)cc1`, in that order: 1.78% and 29.9%.
In the case of `Nc1ccc(Oc2ccc3c(c2)C(=O)N(CC2CCCO2)C3=O)cc1` (stereo not drawn), the figures for the inhibition in assay [1] and in assay [2] were -45.6% and 52.8% (active), respectively.
For `CC(=O)O[C@@H]1C[C@H]2C(C)(C)C(=O)C=C[C@]2(C)[C@H]2CC[C@@]3(C)[C@H](c4ccoc4)OC(=O)[C@H]4O[C@]43[C@@]21C`, in that order: 35.9% (active) and 27%.
For the molecule `O=C(CCCSc1nc2ccccc2s1)NC1=NCCS1`, the inhibition in assay [1] was 27.1%; in assay [2] it was 20.4%.
For `O=C(CCCN1C(=O)/C(=C/c2ccccc2Cl)SC1=S)Nc1cccnc1`, in that order: -29.3% and -4.66%.
